Results as given in the supplement of paper PMC3334620.
The full ranking holds about 33,000 sequences; the median of “E-score (-0.5 to 0.5)” is about -0.011, and the highest 2% start at about 0.28. The entries come from a sample that favours the highest values as a whole.

Biological target: T1, Gcr1 (UniProt P07261)
T1 sequence: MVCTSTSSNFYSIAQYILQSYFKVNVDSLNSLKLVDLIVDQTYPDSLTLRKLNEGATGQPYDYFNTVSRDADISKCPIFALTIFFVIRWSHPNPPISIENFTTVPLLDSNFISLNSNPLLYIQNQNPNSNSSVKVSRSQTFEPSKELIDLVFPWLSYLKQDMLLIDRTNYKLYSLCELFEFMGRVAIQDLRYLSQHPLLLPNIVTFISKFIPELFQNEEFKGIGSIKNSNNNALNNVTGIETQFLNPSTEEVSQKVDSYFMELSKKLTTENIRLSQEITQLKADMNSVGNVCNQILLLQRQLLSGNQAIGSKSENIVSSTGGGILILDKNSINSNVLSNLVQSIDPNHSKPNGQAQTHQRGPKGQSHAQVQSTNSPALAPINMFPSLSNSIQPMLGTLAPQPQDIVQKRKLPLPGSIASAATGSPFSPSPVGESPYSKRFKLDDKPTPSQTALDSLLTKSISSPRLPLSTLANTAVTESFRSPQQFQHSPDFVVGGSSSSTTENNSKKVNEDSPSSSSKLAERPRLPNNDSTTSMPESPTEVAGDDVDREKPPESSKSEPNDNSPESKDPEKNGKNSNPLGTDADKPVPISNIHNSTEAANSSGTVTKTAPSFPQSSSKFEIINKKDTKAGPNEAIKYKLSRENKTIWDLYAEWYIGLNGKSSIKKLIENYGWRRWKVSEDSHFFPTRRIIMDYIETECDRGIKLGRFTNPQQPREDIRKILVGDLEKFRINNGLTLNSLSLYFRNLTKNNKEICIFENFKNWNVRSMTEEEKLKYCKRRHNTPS
Experiment: PBM E-score (8-mer binding enrichment) (E-score (-0.5 to 0.5)); higher = stronger / more preferred TF binding
Conditions: protein concentration: 100 nM; construct: GST-full length
Description: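 Universal 'all 10-mer' protein binding microarrays (Agilent AMADID 015681) probed with GST-tagged S. cerevisiae TFs (full-length or DBD) made by in vitro transcription/translation (PURExpress), about 100-200 nM. Bound TF was detected with fluorescent anti-GST. Each ungapped 8-mer (which stands for itself and its reverse complement) is scored by the PBM enrichment score (E-score), a modified Wilcoxon-Mann-Whitney statistic from -0.5 to +0.5, computed with the Universal PBM Analysis Suite. Scale: above 0.35 generally sequence-specific binding.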

| Sequence | PBM E-score |
| --- | --- |
| GCGTCCAC | 0.339 |
| AATAGTGA | 0.0209 |
| GCGCTTCC | 0.348 |
| GGCGTCCA | 0.436 |
| CGGAAGTC | -0.00248 |
| CAACGCAC | -0.152 |
| ATAGTGAA | -0.116 |
| AGTGAGAC | -0.352 |
| CCTAAATA | 0.129 |
| AGACGAAG | 0.335 |
| ATAGTGTG | 0.106 |
| GGAAGCTA | 0.457 |
| ATTAAAAG | 0.239 |
| CGATAGAG | -0.0218 |
| CGAACCCC | 0.0243 |
| CACTGATC | -0.142 |
| ACAGGATC | 0.197 |
| AAAATTGC | -0.203 |
| GAACAACC | -0.0951 |
| GAAGCCGA | 0.401 |
| CGTGGGGA | 0.0446 |
| ACCCCGTA | -0.0035 |
| AGGCACCA | 0.136 |
| AAGAGGAA | 0.285 |
| GTCATTAA | 0.0346 |

| Sequence | PBM E-score |
| --- | --- |
| CTTACCCC | -0.052 |
| CGGGCACG | 0.107 |
| AATGGTGC | 0.208 |
| AAGCAGGA | 0.0293 |
| AGTCGGAC | -0.093 |
| ATGTTCCG | -0.119 |
| CGGATCGC | -0.0306 |
| GATGCGCA | 0.134 |
| CACCTAAA | 0.266 |
| GGCGTCTA | 0.342 |
| GCAGATTA | 0.0499 |
| ATTTTAGC | 0.0912 |
| GAACCCGA | 0.195 |
| CAGCATCC | 0.447 |
| AGAATCCA | 0.249 |
| GGGATAAC | 0.0951 |
| AACTTCGG | -0.0312 |
| CGGAGTCC | 0.281 |
| CCTGCCTA | 0.00507 |
| GCTCGACC | 0.00687 |
| GGACTGGA | -0.0243 |
| CACTGTAG | -0.115 |
| AATTACAG | 0.283 |
| AAAAGAAG | 0.309 |
| CGCAGCTC | 0.09 |

| Sequence | PBM E-score |
| --- | --- |
| GAAGTAAA | -0.0223 |
| CTGGTGCC | 0.352 |
| ACACTATC | -0.0774 |
| TCCCTACA | 0.00308 |
| CGACCCAC | -0.0741 |
| AGAAGCTC | 0.273 |
| AGGCGCGC | 0.16 |
| GCGCCCAC | 0.317 |
| GAATCCCA | 0.367 |
| AAGAGAGC | -0.276 |
| ACTTCCTC | 0.243 |
| ACGCAGCT | 0.308 |
| AAATGCTT | -0.208 |
| CCCCTGAA | 0.0139 |
| AGCTCTAA | -0.108 |
| ACGGCTCA | -0.123 |
| ATTAGGCA | 0.00576 |
| ATCCGGAT | 0.286 |
| ATAGCTGA | -0.0965 |
| CTTCCAAG | -0.132 |
| AGAGTGGG | 0.177 |
| AAAAGTAG | 0.295 |
| CGGGAAAC | 0.191 |
| AATAGCGC | 0.0793 |
| GAGATGCC | 0.158 |

| Sequence | PBM E-score |
| --- | --- |
| GCATCCCC | 0.351 |
| CGGTCGAG | 0.0179 |
| CACAAGGC | -0.161 |
| ATGCTAAC | 0.139 |
| ACACTCGT | -0.152 |
| ACTCCAAA | 0.116 |
| CTCCACTC | 0.022 |
| CCGTATAA | 0.195 |
| AATTACAT | 0.0891 |
| ATGGCTTA | 0.0216 |
| GCTTCCAA | 0.443 |
| GTAATTTA | 0.109 |
| AAATTTTA | 0.126 |
| AAAAGCCC | -0.194 |
| CAAGCTAC | 0.108 |
| GAAGACGA | 0.198 |
| CGCAACAG | -0.0598 |
| CCCACAAG | 0.0598 |
| CACCTTAG | 0.141 |
| AATTTGGA | 0.263 |
| AAAGTAAT | 0.154 |
| TCCTGTAA | 0.354 |
| GAGTGGAC | -0.0196 |
| AGATGACG | -0.0775 |
| AGGGAAAT | -0.173 |

| Sequence | PBM E-score |
| --- | --- |
| ATGGGGTA | -0.128 |
| CCCTGTAC | -0.0614 |
| ATCAGATA | -0.111 |
| CGACTGTC | -0.252 |
| ATTGGGTG | 0.085 |
| CGAAATAG | 0.131 |
| TACAGATA | -0.0799 |
| GCCTGTAA | 0.109 |
| CCATGCCG | -0.2 |
| CGCCTGCA | -0.117 |
| ATACGAAG | 0.293 |
| CGCCAATA | 0.144 |
| CTTCTATA | 0.187 |
| AAAGTTAA | 0.0767 |
| GACTTCCA | 0.319 |
| AGTGGTGC | 0.305 |
| ACTTCCAC | 0.261 |
| AGCTTCCC | 0.378 |
| TGGAACCA | 0.357 |
| CTGGTGCA | 0.216 |
| TATCCTGA | 0.156 |
| CCGGACGC | 0.31 |
| CTAGCATC | 0.315 |
| ACCTGTAA | -0.0579 |
| CTAGTGTA | 0.127 |

| Sequence | PBM E-score |
| --- | --- |
| CCGCAACA | -0.0641 |
| AAGAATCA | 0.142 |
| AAAGAAGC | 0.262 |
| CGGAAGGC | 0.00052 |
| GAGCATAC | -0.155 |
| AGTGGCAA | 0.088 |
| ACACAATA | 0.0111 |
| CGGCAACC | 0.29 |
| CTTCCAAC | 0.181 |
| AAAGGAAG | 0.361 |
| TGGACCCA | 0.104 |
| AGTTGGAA | 0.187 |
| GACAGGAA | 0.316 |
| AAAAGACG | 0.131 |
| GTTCCAAC | 0.0801 |
| ATCCGACA | -0.019 |
| ATTAAAAC | 0.113 |
| CGAAGTTA | 0.0921 |
| CCCATCAC | -0.136 |
| AGGCTTCA | -0.0957 |
| CGGTCTAG | -0.167 |
| AGGAATCC | 0.459 |
| AATTTGAG | 0.137 |
| AATTTTGG | 0.287 |
| AGAGGATG | 0.315 |

| Sequence | PBM E-score |
| --- | --- |
| GGTTGACA | 0.0705 |
| AGTGGTAA | -0.099 |
| AATCTGGC | 0.0826 |
| CTTCCGGC | 0.111 |
| CACGCCCA | -0.107 |
| ACAGACAA | 0.0204 |
| ACCAACCT | -0.0617 |
| AGGAGTCA | -0.0283 |
| ACTCTTCC | -0.211 |
| AAACCCGG | 0.0332 |
| AACGCTGC | 0.0719 |
| GCAGCTAC | 0.267 |
| CTGGCTGA | -0.225 |
| AGATTGTA | -0.193 |
| GACAGACC | -0.157 |
| GCGTCCCC | 0.304 |
| GAGATTCC | 0.363 |
| GTCCAAGA | 0.149 |
| AGCCCGCA | 0.225 |
| ACCATCCT | 0.0586 |
| ACGCTTCC | 0.313 |
| GAGAATCC | 0.236 |
